Measurements taken from PubChem BioAssay (EPA / NIEHS).
Records with an inconclusive call do not appear. Active and inactive are the calls of the source. The calls were made as follows, unless noted: active = hit-call score of the fitted dose curve at least 0.9, where 1 is the maximum; inconclusive = response in the unintended direction; inactive = score below 0.9.

biological target: X-box-binding protein 1 (Homo sapiens) (UniProt P17861); experiment: ATG_Xbp1_CIS: Attagene CIS-FACTORIAL HepG2 Assay for human X-box Binding Protein 1 (XBP1) (AID 2282972; active = hit-call score of the fitted dose curve at least 0.9, where 1 is the maximum; inactive = score below 0.9); conditions: HepG2 XBP1 cis-element reporter, Attagene multiplex; actives raise or lower the signal
Sequence (P17861 whole entry, looked up): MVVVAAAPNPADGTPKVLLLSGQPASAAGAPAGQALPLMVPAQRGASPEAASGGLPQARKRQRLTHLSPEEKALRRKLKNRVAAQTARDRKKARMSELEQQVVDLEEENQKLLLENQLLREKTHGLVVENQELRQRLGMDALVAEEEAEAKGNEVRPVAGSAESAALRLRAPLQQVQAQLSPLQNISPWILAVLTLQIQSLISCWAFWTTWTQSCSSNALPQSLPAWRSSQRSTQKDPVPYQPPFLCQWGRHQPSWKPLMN
How it was run: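 After a 24-hour chemical exposure of HepG2 cells carrying cis-regulated reporters, reporter mRNA levels are assessed. Quantification uses RT-PCR, 6-FAM labelling and capillary electrophoresis. Gain- or loss-of-signal is fitted against DMSO.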

| Structure (SMILES) | outcome |
| --- | --- |
| CC1=CC2C3C=CC(C3)C2C1C (stereo unspecified) | inactive |
| C[Si](Cl)(Cl)CCC(F)(F)C(F)(F)C(F)(F)C(F)(F)C(F)(F)C(F)(F)F | inactive |
| CSc1ccc(O)cc1C | inactive |
| OCC(F)(F)C(F)(F)C(F)(F)CO | inactive |
| O=C1c2ccccc2C(=O)c2c(Cl)cccc21 | inactive |
| OCC(O)CC(F)(F)C(F)(F)C(F)(F)C(F)(F)C(F)(F)C(F)(F)C(F)(F)C(F)(F)F (stereo unspecified) | inactive |
| COC(F)(C(F)F)C(F)(F)F (stereo unspecified) | inactive |
| NCC(F)(F)C(F)(F)C(F)(F)C(F)(F)C(F)(F)C(F)(F)F | inactive |
| OCC(F)(F)C(F)(F)C(F)(F)C(F)(F)C(F)(F)C(F)(F)C(F)(F)C(F)(F)CO | inactive |
| OCCCC(F)(F)C(F)(F)C(F)(F)C(F)(F)C(F)(F)C(F)(F)C(F)(F)C(F)(F)F | inactive |
| NC(=O)C(F)(F)C(F)(F)C(F)(F)C(F)(F)C(F)(F)C(F)(F)C(F)(F)F | inactive |
| FC(F)(F)C(F)(F)C(F)(F)CC1CO1 (stereo unspecified) | inactive |
| CCOC(=O)CC(=O)C(F)(F)C(F)(F)F | inactive |
| C=C(C)C(=O)OCC(F)(F)C(F)(F)C(F)(F)C(F)F | inactive |
| CC(C)CC=C(C=O)c1ccccc1 | inactive |
| NC(=O)C(F)(F)C(F)(F)C(F)(F)C(F)(F)C(N)=O | inactive |
| Cc1ccc2c(c1)OCC(=O)CO2 | inactive |
| COC(=O)c1ccc(C=O)cc1 | inactive |
| O=C(F)C1(F)C(F)(F)C(F)(F)C(F)(F)C(F)(F)C1(F)F | inactive |
| Nc1c(Br)cc([N+](=O)[O-])cc1Br | inactive |
| O=S(=O)(Cl)C(F)(F)C(F)(F)C(F)(F)C(F)(F)C(F)(F)C(F)(F)C(F)(F)C(F)(F)F | inactive |
| CCOC(C=C(C)CCC=C(C)C)OCC | inactive |
| CNS(=O)(=O)C(F)(F)C(F)(F)C(F)(F)C(F)(F)C(F)(F)C(F)(F)C(F)(F)C(F)(F)F | inactive |

test system: not listed separately; experiment: ATG_M_19_TRANS: Attagene TRANS-FACTORIAL HepG2 Assay for M19 Transcription Factor (Internal Marker) (AID 2282974); conditions: HepG2 Attagene TRANS-FACTORIAL M19 internal marker reporter
How it was run: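 Fluorescence of 6-FAM-labelled reporter cDNA fragments, separated by capillary electrophoresis, served as the readout. These derived from HepG2 cells carrying transfected GAL4-UAS reporter units after 24 h dosing, with DMSO as negative control.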

| Structure (SMILES) | outcome |
| --- | --- |
| O=C(O)C(F)(F)C(F)(F)C(F)(F)OC(F)(F)F | inactive |
| CSc1ccc(O)cc1C | inactive |
| O=C1c2ccccc2C(=O)c2c(Cl)cccc21 | inactive |
| OCC(O)CC(F)(F)C(F)(F)C(F)(F)C(F)(F)C(F)(F)C(F)(F)C(F)(F)C(F)(F)F (stereo unspecified) | inactive |
| CCC(=O)OC(C)c1ccccc1 (stereo unspecified) | inactive |
| O=C1C=CC(=O)N1c1ccccc1 | inactive |
| NC(=O)C(F)(F)C(F)(F)C(F)(F)C(F)(F)C(F)(F)C(F)(F)C(F)(F)F | inactive |
| CCOC(=O)CC(=O)C(F)(F)C(F)(F)F | inactive |
| Cc1cnccn1 | inactive |
| C=C(C)C(=O)OCC(F)(F)C(F)(F)C(F)(F)C(F)F | inactive |
| CC(C)CC=C(C=O)c1ccccc1 | inactive |
| NC(=O)C(F)(F)C(F)(F)C(F)(F)C(F)(F)C(N)=O | inactive |
| Nc1cccnc1N | inactive |
| Cc1ccc2c(c1)OCC(=O)CO2 | inactive |
| COC(=O)c1ccc(C=O)cc1 | inactive |
| O=C(F)C1(F)C(F)(F)C(F)(F)C(F)(F)C(F)(F)C1(F)F | inactive |
| FC(F)(F)C(F)(F)C(F)(F)C(F)(F)C(F)(F)C(F)(F)C(F)(F)CCI | inactive |
| O=S(=O)(Cl)C(F)(F)C(F)(F)C(F)(F)C(F)(F)C(F)(F)C(F)(F)C(F)(F)C(F)(F)F | inactive |
| CCOC(C=C(C)CCC=C(C)C)OCC | inactive |
| CNS(=O)(=O)C(F)(F)C(F)(F)C(F)(F)C(F)(F)C(F)(F)C(F)(F)C(F)(F)C(F)(F)F | inactive |

test system: not listed separately; experiment: ATG_GAL4_TRANS: Attagene TRANS-FACTORIAL HepG2 Assay for GAL4 (Internal Marker) (AID 2282976); conditions: HepG2 Attagene TRANS GAL4 internal marker reporter
How it was run: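 Background-control readout: GAL4-UAS reporter transcript in transiently transfected HepG2 cells after 24 h compound exposure. Measured by RT-PCR, 6-FAM primer extension, HpaI digest and capillary electrophoresis; gain-of-signal fit versus DMSO.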

| Structure (SMILES) | outcome |
| --- | --- |
| C[Si](Cl)(Cl)CCC(F)(F)C(F)(F)C(F)(F)C(F)(F)C(F)(F)C(F)(F)F | inactive |
| O=C(O)C(F)(F)C(F)(F)C(F)(F)OC(F)(F)F | inactive |
| CSc1ccc(O)cc1C | inactive |
| OCC(F)(F)C(F)(F)C(F)(F)CO | inactive |
| O=C1c2ccccc2C(=O)c2c(Cl)cccc21 | inactive |
| OCC(O)CC(F)(F)C(F)(F)C(F)(F)C(F)(F)C(F)(F)C(F)(F)C(F)(F)C(F)(F)F (stereo unspecified) | inactive |
| CCC(=O)OC(C)c1ccccc1 (stereo unspecified) | inactive |
| COC(F)(C(F)F)C(F)(F)F (stereo unspecified) | inactive |
| NCC(F)(F)C(F)(F)C(F)(F)C(F)(F)C(F)(F)C(F)(F)F | inactive |
| OCC(F)(F)C(F)(F)C(F)(F)C(F)(F)C(F)(F)C(F)(F)C(F)(F)C(F)(F)CO | inactive |
| O=C1C=CC(=O)N1c1ccccc1 | inactive |
| FC(F)(F)C(F)(F)C(F)(F)CC1CO1 (stereo unspecified) | inactive |
| CCOC(=O)CC(=O)C(F)(F)C(F)(F)F | inactive |
| Cc1cnccn1 | inactive |
| C=C(C)C(=O)OCC(F)(F)C(F)(F)C(F)(F)C(F)F | inactive |
| CC(C)CC=C(C=O)c1ccccc1 | inactive |
| CC(C)=CCCC(C)O (stereo unspecified) | inactive |
| NC(=O)C(F)(F)C(F)(F)C(F)(F)C(F)(F)C(N)=O | inactive |
| Nc1cccnc1N | inactive |
| COC(=O)c1ccc(C=O)cc1 | inactive |
| FC(F)(F)C(F)(F)C(F)(F)C(F)(F)C(F)(F)C(F)(F)C(F)(F)CCI | inactive |
| Nc1c(Br)cc([N+](=O)[O-])cc1Br | inactive |
| CCOC(C=C(C)CCC=C(C)C)OCC | inactive |
